Compounds without any hit were thinned out: in the full panel of roughly 79,000, 15% have a hit. Unmarked numbers belong to inactive results. Active and inactive are the calls of the source. Rule as the data show it: active = growth inhibition above about 70%; inactive = the rest.
Experiments:
[1] = NCI Yeast Anticancer Drug Screen. Data for the rad50 strain (AID 155);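 also: 0% = growth of vehicle-only cultures of the same strain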; settings: S. cerevisiae rad50 strain growth inhibition, stronger effect = higher value
Outline: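 A DNA repair-deficient yeast mutant serves as the test organism; compound-induced growth inhibition is calculated against vehicle-treated cells.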

[2] = NCI Yeast Anticancer Drug Screen. Data for the mec2-1 strain (AID 157); settings: S. cerevisiae mec2-1 strain, stronger effect = higher value
Outline: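 Strain: mec2-1 (DNA repair/cell cycle alteration). Compound exposure, then growth measured; inhibition expressed relative to vehicle.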

[3] = NCI Yeast Anticancer Drug Screen. Data for the sgs1 mgt1 strain (AID 161);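 also: 0% = growth of cultures given vehicle only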; settings: S. cerevisiae sgs1 mgt1 strain, stronger effect = higher value
Outline: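 Mutant yeast exposed to compound; growth scored against vehicle-only wells.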

[4] = NCI Yeast Anticancer Drug Screen. Data for the cln2 rad14 strain (AID 165);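 also: 0% = growth equal to vehicle treated cultures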; settings: S. cerevisiae cln2 rad14 strain, stronger effect = higher value
Outline: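 Compounds are applied to the cln2 rad14 yeast strain, and growth is then compared with that of vehicle-treated cultures to give inhibition.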

[5] = NCI Yeast Anticancer Drug Screen. Data for the bub3 strain (AID 167); settings: S. cerevisiae bub3 mutant strain, stronger effect = higher value
Outline: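 Inhibition values come from growth of compound-treated mutant yeast normalised to vehicle-treated controls.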

[6] = NCI Yeast Anticancer Drug Screen. Data for the mlh1 rad18 strain (AID 175); settings: S. cerevisiae mlh1 rad18 strain growth inhibition, stronger effect = higher value
Outline: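 Read-out is yeast growth inhibition, calculated against vehicle-only controls. The compound was applied to a strain engineered with DNA damage repair alterations.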

[7] = at 5.0 µM (retest, dose inferred, filed as 0.5)
[8] = at 50.0 µM (retest, dose inferred, filed as 5.0)

Structure (SMILES)	growth inhibition [1, 7]	growth inhibition [1, 8]	growth inhibition ([1]; at 50.0 µM)	growth inhibition [2, 7]	growth inhibition [2, 8]	growth inhibition ([2]; at 50.0 µM)	growth inhibition [3, 7]	growth inhibition [3, 8]	growth inhibition ([3]; at 50.0 µM)	growth inhibition [4, 7]	growth inhibition [4, 8]	growth inhibition ([4]; at 50.0 µM)	growth inhibition [5, 7]	growth inhibition [5, 8]	growth inhibition ([5]; at 50.0 µM)	growth inhibition [6, 7]	growth inhibition [6, 8]	growth inhibition ([6]; at 50.0 µM)
COc1ccc(OP2(Oc3ccc(OC)cc3)=NP(Oc3ccc(OC)cc3)(Oc3ccc(OC)cc3)=NP(Oc3ccc(OC)cc3)(Oc3ccc(OC)cc3)=NP(Oc3ccc(OC)cc3)(Oc3ccc(OC)cc3)=N2)cc1	41%	2%	61.3%	7%	-9%	65.8%	71% (active)	28%	67.3%	0%	-13%	24.1%	20%	35%	54.5%	17%	-2%	78.8% (active)
Oc1ccc(-c2nnc(-c3ccc(Cl)cc3Cl)o2)cc1	6%	80% (active)	54.6%	2%	82% (active)	50.8%	0%	85% (active)	54.2%	2%	86% (active)	74.4% (active)	17%	91% (active)	47.5%	-2%	76% (active)	51.8%
CN(C)CCC(=O)c1ccc2c(ccc3ccccc32)c1	5%	36%	69.7%	10%	83% (active)	66.8%	8%	92% (active)	90.5% (active)	-3%	51%	-7.8%	6%	94% (active)	84.7% (active)	0%	90% (active)	77.2% (active)
CCCC(c1ccc(O)cc1)c1ccc(O)cc1	1%	98% (active)	99.5% (active)	-5%	99% (active)	99.5% (active)	-1%	95% (active)	99.4% (active)	12%	96% (active)	99.2% (active)	1%	97% (active)	99.5% (active)	0%	96% (active)	99.5% (active)
NC(=O)c1ncn(C2OC(CO)C(O)C2O)c1O (configuration not stated)	20%	6%	-7.65%	-9%	-10%	-11.4%	-3%	7%	11.3%	13%	10%	4%	1%	32%	-7.85%	2%	-4%	-47.8%
c1ccc(-c2cc(CN3CCOCC3)c(-c3ccccc3)o2)cc1	-1%	98% (active)	52.8%	-6%	99% (active)	51.9%	3%	99% (active)	57.9%	-6%	99% (active)	56.4%	1%	99% (active)	55.8%	-2%	99% (active)	54.1%
CN(C)CCN(C)N=Nc1c(-c2ccc(Cl)cc2)n[nH]c1C(F)(F)F	98% (active)	99% (active)	98.8% (active)	99% (active)	99% (active)	99.7% (active)	99% (active)	99% (active)	99.4% (active)	99% (active)	99% (active)	99.3% (active)	99% (active)	99% (active)	96% (active)	99% (active)	99% (active)	99.5% (active)
CC(C)(C)c1cc(C(=O)[O-])c([OH2+])c(C(C)(C)C)c1.CC(C)(C)c1cc(C(=O)[O-])c([OH2+])c(C(C)(C)C)c1.[Mn+2]	22%	59%	99% (active)	27%	60%	98.8% (active)	21%	42%	98.5% (active)	42%	78% (active)	97% (active)	21%	49%	97% (active)	28%	71% (active)	98.2% (active)
S=C(N/N=C1/CCCC/C1=N/NC(=S)N1CCOCC1)N1CCOCC1	38%	96% (active)	90.1% (active)	33%	99% (active)	93.7% (active)	40%	99% (active)	91.4% (active)	32%	98% (active)	91.2% (active)	51%	99% (active)	91% (active)	41%	97% (active)	91.2% (active)
OC(C/C(CNNc1ccccc1)=N/Nc1ccccc1)(C(F)(F)F)C(F)(F)F	6%	-9%	71.2% (active)	-2%	76% (active)	83.8% (active)	-6%	5%	69.2%	2%	75% (active)	55.4%	-1%	59%	74.6% (active)	14%	78% (active)	89% (active)
CC(C)Sc1nc(NC(=O)N(CCCl)N=O)cc(=O)[nH]1	-12%	26%	13.8%	-4%	9%	-2%	-12%	23%	20.4%	8%	12%	5.7%	-1%	7%	13.2%	2%	74% (active)	23.8%
CCCCSc1nc2c([nH]1)c(=S)n(C)c(=S)n2C	2%	80% (active)	63.5%	20%	91% (active)	82% (active)	12%	67%	55.5%	-5%	85% (active)	69.7%	-12%	92% (active)	66.3%	-7%	86% (active)	81.2% (active)
O=C(Nc1ccccc1)OCCN=c1c2ccccc2ccc2ccccc12	6%	84% (active)	84% (active)	-1%	71% (active)	90.5% (active)	7%	48%	88.2% (active)	-15%	68%	82.7% (active)	5%	78% (active)	90% (active)	5%	92% (active)	87.2% (active)
CC1=NC(=Cc2cccc(Cl)c2)C(=O)N1n1c(-c2ccccc2)nc2ccccc2c1=O	18%	73% (active)	68.5%	21%	77% (active)	69.9%	11%	71% (active)	79.4% (active)	16%	84% (active)	78% (active)	-9%	86% (active)	74.7% (active)	11%	81% (active)	81.7% (active)
[Cl][Pt+2][Cl].[NH-]CC1(C[NH-])CCCC1	28%	40%	0.2%	14%	19%	0.9%	26%	39%	-26.1%	7%	30%	-3.1%	19%	34%	-19.2%	26%	72% (active)	-30%
CCCCCCCCCCCCCCCCCCOC(=O)Nc1ccc(C)c(NC(=O)OCCCCCCCCCCCCCCCCCC)c1	-11%	-18%	70.2% (active)	6%	-1%	60.9%	-6%	-11%	59.8%	0%	-19%	26.4%	-3%	-3%	83.6% (active)	-11%	-9%	79.2% (active)
C=CCOC(=O)C(O)C(CC)CCCCC (configuration not stated)	25%	92% (active)	52.9%	0%	87% (active)	46%	9%	89% (active)	76.7% (active)	10%	31%	80.2% (active)	16%	91% (active)	54.4%	17%	92% (active)	-3.3%
O=C(CCCN1CCN2Cc3[nH]c4ccccc4c3CC2C1)c1ccc(F)cc1 (configuration not stated)	5%	58%	98.8% (active)	7%	73% (active)	98.7% (active)	20%	92% (active)	66.8%	2%	59%	95.6% (active)	4%	60%	92.1% (active)	37%	88% (active)	99.3% (active)
Cc1c2ccnc(-c3ccc(F)cc3)c2cc2c1[nH]c1ccccc12	-3%	1%	-0.35%	-14%	15%	-14.4%	-26%	48%	65.8%	7%	17%	-35.9%	-2%	1%	-17.1%	-3%	11%	-5.15%

From PubChem BioAssay (NCI)
